# Results as given in PubChem BioAssay AID651717 (Broad Institute, 2012).
# About 950 (79%) of roughly 1,200 compounds were called active.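 Rule for the calls: active = signal rises and fitted curve reaches 40% activity at or below the top valid tested dose, in every replicate test; inconclusive = replicate tests give mixed calls; inactive = the rest, including activity in the opposite direction.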 The set was probably picked from earlier hits. Only a sample is shown. Measured potencies and affinities stand elsewhere.
# Test: compounds raising Bmi1 reporter signal – mouse embryonic stem cells, luciferase, cherry-pick, esBAF inhibitor project, dose response (AID 651717);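 note: luciferase knocked into Bmi1 locus with EF-1a renilla as cell number control; rising ratio signals esBAF inhibition which derepresses Bmi1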
# Conditions: mESC Bmi1-luciferase reporter, firefly/renilla ratio, 24 h, stronger effect = higher value; at 35 µM unless noted
row,Compound,max activity
1,Cc1ccc(S(=O)(=O)N2CCOCC2)cc1C(=O)Nc1ccc(-c2cn3ccsc3n2)cc1,-8.19% (inactive)
2,CC(C)c1ccc(Nc2ncc3c(n2)CCN(C(=O)Nc2ccc(F)c(Cl)c2)C3)cc1,20.6% (inactive)
3,N#Cc1cccc(NC(=O)c2cc(C3CCCCN3S(=O)(=O)c3cccc4cccnc34)on2)c1 (centres undefined),-16.3% (inactive)
4,O=C(Nc1ccc(F)c(Cl)c1)c1cc(C2CCCN(S(=O)(=O)c3cccc4cccnc34)C2)on1 (centres undefined),29.2% [at 16 µM] (inactive)
5,O=C1C2C(c3cccc(/C=C/c4ccccc4)c3)CC=CC2C(c2ccc3ccccc3c2)N1Cc1ccccc1 (centres undefined),17.2% (inactive)
6,COC(=O)c1ccc(-c2ccc(OC)c([C@H]3[C@H]4C=CC[C@@H](C)[C@@H]4C(=O)N3Cc3ccccc3)c2)cc1,-14.1% (inactive)
7,CN(C)C(=O)CCc1ccc2c3c([nH]c2c1)[C@]1(CCc2ccccc2)[C@@H](C(=O)N2CCCCC2)C[C@H](CC(=O)NCCC2=CCCCC2)C(=O)N1CC3,-35% [at 8 µM] (inactive)
8,C[C@H](CO)N1C[C@H](C)[C@@H](CN(C)C(=O)Nc2ccc3c(c2)OCO3)Oc2ncc(C#CC3(O)CCCC3)cc2C1=O,-4.31% [at 16 µM] (inactive)
9,C[C@H](CO)N1C[C@H](C)[C@H](CN(C)C(=O)Nc2ccc3c(c2)OCO3)Oc2c(NS(=O)(=O)c3ccccc3)cccc2C1=O,-12.7% (inactive)
10,C[C@@H]1CCCCO[C@H](CN(C)S(=O)(=O)c2cn(C)cn2)[C@@H](C)CN([C@@H](C)CO)C(=O)c2cc(NC(=O)Nc3ccc4c(c3)OCO4)ccc2O1,-8.77% [at 8 µM] (inactive)
11,C[C@H](CO)N1C[C@H](C)[C@@H](CN(C)S(=O)(=O)c2cn(C)cn2)Oc2c(NC(=O)Nc3ccc4c(c3)OCO4)cccc2C1=O,-22.8% (inactive)
12,O=C(NCC[C@H]1CC[C@H](NC(=O)Nc2cc(F)ccc2F)[C@H](CO)O1)Nc1ccc(Cl)cc1,31.4% (inactive)
13,Cc1ccc(S(=O)(=O)N[C@H]2CC[C@@H](CCNC(=O)Nc3ccc(Cl)cc3)O[C@H]2CO)cc1,-11.4% (inactive)
14,C[C@H]1CN([C@@H](C)CO)C(=O)c2c(c3ccccc3n2C)-c2ccccc2CO[C@H]1CN(C)C(=O)Nc1ccc2c(c1)OCO2,-25.1% (inactive)
15,Cc1noc(C)c1NC(=O)N(C)C[C@@H]1Oc2ncc(C#CC3CC3)cc2C(=O)N([C@@H](C)CO)C[C@H]1C,9.7% [at 8 µM] (inactive)
16,O=C(Cc1ccc(Cl)cc1)NC1CCCCCC1,37.5% (inactive)
17,CC(C)NC(=O)N(C)C[C@@H]1OCCCC[C@H](C)Oc2ccc(NC(=O)Nc3ccc4c(c3)OCO4)cc2C(=O)N([C@H](C)CO)C[C@@H]1C,11.4% [at 0.5 µM] (inactive)
18,CS(=O)(=O)Nc1ccc(C2=NN(S(C)(=O)=O)C(c3cccs3)C2)cc1 (centres undefined),36.3% [at 16 µM] (inactive)
19,COc1ccc(S(=O)(=O)N2Cc3ccccc3CC2C(=O)Nc2ccc3c(c2)OCO3)cc1 (centres undefined),17% [at 4.2 µM] (inactive)
20,Cc1nc2cc(C(=O)O)ccc2s1,22% [at 16 µM] (inactive)

row,Compound,max activity
1,CN(C(=O)c1cc2c(s1)-c1ccccc1S(=O)(=O)C2)c1ccccc1,29.1% (inactive)
2,N=C1/C(=C/c2ccc(OCc3ccccc3)cc2)C(=O)N=C2SC(CC(=O)N3CCOCC3)=NN12,23.9% (inactive)
3,Cc1ccc(COc2ccccc2C(=S)N2CCCC2)cc1,28.7% (inactive)
4,C[C@H]1CN([C@@H](C)CO)C(=O)c2cccc(NC(=O)Nc3ccc(C(F)(F)F)cc3)c2O[C@@H]1CN(C)C,14.9% [at 8 µM] (inactive)
5,C[C@H](CO)N1C[C@H](C)[C@H](CN(C)C(=O)Nc2ccc3c(c2)OCO3)OCc2ccccc2-c2c(n(C)c3ccccc23)C1=O,-46.6% (inactive)
6,CO[C@@H]1CN(C)C(=O)c2ccc(NC(=O)c3nc4ccccc4s3)cc2OC[C@@H](C)N(Cc2cccnc2)C[C@H]1C,18.5% (inactive)
7,CO[C@@H]1CN(C)C(=O)c2ccc(NC(=O)c3nc4ccccc4s3)cc2OC[C@@H](C)N(Cc2ccncc2)C[C@H]1C,38.8% (inactive)
8,CO[C@@H]1CN(C)C(=O)c2ccc(NC(=O)c3nc4ccccc4s3)cc2OC[C@@H](C)N(Cc2cncnc2)C[C@H]1C,21% [at 16 µM] (inactive)
9,CCCNC(=O)Nc1ccc2c(c1)OC[C@@H](C)N(Cc1ccc(-c3ccccn3)cc1)C[C@@H](C)[C@H](OC)CN(C)C2=O,-20.1% (inactive)
10,C[C@@H]1CN([C@@H](C)CO)C(=O)c2cc(NC(=O)Cc3cn(C)c4ccccc34)ccc2O[C@H]1CN(C)C(=O)Nc1ccc2c(c1)OCO2,9.93% [at 8 µM] (inactive)
11,COc1cccc(C(=O)Nc2ccc3c(c2)OC[C@@H](C)N(CCc2ccccc2)C[C@@H](C)[C@H](OC)CN(C)C3=O)c1,9.35% [at 1 µM] (inactive)
12,C[C@H](CO)N1C[C@H](C)[C@@H](CN(C)Cc2ccc(-c3ccccc3)cc2)Oc2ccc(NC(=O)CCCCCC(=O)Nc3ccccc3N)cc2CC1=O,16.8% [at 16 µM] (inactive)
13,CC(C)(C)C(=O)[C@H]1[C@H](c2ccccc2)[C@@]2(N=C(c3ccccc3)OC2=O)C2c3ccccc3C=NN21 (some centres undefined),19% [at 16 µM] (inactive)
14,O=C(NCCc1ccc(F)cc1)c1cccc(NC(=O)c2ccccc2)c1,21.2% (inactive)
15,CC1CCCN(C(=O)c2ccc(Cl)c(S(=O)(=O)N3CCCCCC3)c2)C1 (centres undefined),6.03% [at 4.2 µM] (inactive)
16,O=C(CNc1ccccc1F)Nc1cccc2ccccc12,-8.82% (inactive)
17,C[C@H]1CCCCO[C@H](CN(C)S(=O)(=O)c2cn(C)cn2)[C@@H](C)CN([C@@H](C)CO)C(=O)c2cc(NC(=O)Nc3ccc4c(c3)OCO4)ccc2O1,-6.42% [at 0.5 µM] (inactive)
18,O=C(c1cc(COc2ccc(F)cc2F)on1)N1CC2C[C@@H]3CC1C[C@H](C2)C3,35.9% [at 16 µM] (inactive)
19,C[C@@H]1CN([C@H](C)CO)C(=O)c2cc(NC(=O)Nc3ccc4c(c3)OCO4)ccc2O[C@@H](C)CCCCO[C@@H]1CN(C)S(=O)(=O)c1cn(C)cn1,-6.88% [at 1 µM] (inactive)
